# Test results: PubChem BioAssay (NCATS)
# Inconclusive results are not listed. Where a call stands in place of a potency, no number is given. The source made the active and inactive calls. Unless noted, calls come from the whole dose curve; as a rule, active = well fitted curve in the direction sought with a large enough effect; inconclusive = small, poorly fitted or top-dose-only effect, or another doubt; inactive = no such curve, though single readings can be large; an effect the other way counts as inactive or inconclusive.
# Assays:
# [1] = Primary qHTS for small molecule stabilizers of the endoplasmic reticulum resident proteome: Secreted ER Calcium Modulated Protein (SERCaMP) assay (AID 1508630)
# How it was run: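 GLuc-SERCaMP-expressing SH-SY5Y cells, pretreated 16 h with compound, are challenged with thapsigargin to empty ER calcium stores; after 4 h, coelenterazine is added directly to the medium and luminescence is imaged.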
# [2] = A High-Content qHTS Against Drug Library for the Identification of Small Molecules that Inhibit DYT1 Early Onset Primary Dystonia-Associated Cell Pathology (AID 1645839; calls by dose curve; note: potency is the fitted concentration of half-maximal effect)
# How it was run: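 Readout: %pathology, the punctate EGFP-TorsinA distribution from imaging, as the primary channel and cell count as the toxicity counterscreen. HEK293 Flp-In cells expressing delE TorsinA were induced with tetracycline and treated with compound for 48 h.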
# [3] = target: Cytochrome P450 2D6 (Homo sapiens) (UniProt P10635); assay: Cytochrome P450 family 2 subfamily D member 6 (CYP2D6) small molecule antagonists: luciferase biochemical (cell-free) qHTS assay (AID 1645840; active = well fitted curve in the direction sought with a large enough effect in the repeat runs; an effect the other way counts as inactive or inconclusive; note: series mostly up to about 57 µM; nearly all actives have a fitted effect of over 55% in size)
# How it was run: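 P450-Glo luminescent screen: recombinant CYP2D6 enzyme–proluciferin substrate mix preincubated with compound 10 min at room temperature, then NADPH regeneration added for 1 h at room temperature. Detection reagent added for 20 min; luciferin light read as relative luminescence units.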
# Sequence of Cytochrome P450 2D6 (Homo sapiens) (P10635 whole entry, looked up): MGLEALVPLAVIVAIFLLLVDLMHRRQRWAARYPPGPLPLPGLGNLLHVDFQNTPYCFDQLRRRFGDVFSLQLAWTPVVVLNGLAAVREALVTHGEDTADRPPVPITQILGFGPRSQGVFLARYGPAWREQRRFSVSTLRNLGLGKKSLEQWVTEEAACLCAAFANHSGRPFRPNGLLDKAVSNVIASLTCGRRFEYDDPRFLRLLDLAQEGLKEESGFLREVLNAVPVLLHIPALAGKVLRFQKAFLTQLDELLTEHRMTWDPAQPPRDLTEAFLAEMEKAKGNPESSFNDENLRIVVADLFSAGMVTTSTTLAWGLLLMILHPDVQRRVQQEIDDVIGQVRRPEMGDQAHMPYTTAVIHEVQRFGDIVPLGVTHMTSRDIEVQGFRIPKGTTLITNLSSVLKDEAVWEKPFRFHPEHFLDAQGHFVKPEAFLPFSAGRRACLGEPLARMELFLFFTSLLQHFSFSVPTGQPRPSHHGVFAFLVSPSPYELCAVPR
compound,measurement,setting,value
CNC(=O)c1ccccc1Sc1ccc2c(C=Cc3ccccn3)n[nH]c2c1,Potency,[1],inactive
N[C@@]1(C(=O)O)CS(=O)(=O)[C@H]2[C@H](C(=O)O)[C@H]21,Potency,[1],inactive
CCCCC1C(=O)N(c2ccccc2)N(c2ccccc2)C1=O,Potency,[1],inactive
same,Potency,[2],inactive
same,Potency,[3],inactive
O=C1C(Cl)=C(NCCN2CCOCC2)C(=O)c2ncccc21,Potency,[1],inactive
O=C(O)c1ccccc1C(=O)Nc1ccc(-c2ccccc2)cc1,Potency,[1],inactive
COC(=O)[C@@H]1[C@H]2C[C@H]3c4[nH]c5ccccc5c4CCN3C[C@@H]2CC[C@@H]1O,Potency,[1],inactive
O=c1c(-c2ccc(O)cc2)coc2cc(O)ccc12,Potency,[1],inactive
same,Potency,[3],inactive
O=C(O)c1cc(O)c2c(c1)C(=O)c1cccc(O)c1C2=O,Potency,[1],inactive
C[N+](C)(C)CC(=O)O,Potency,[2],inactive
same,Potency,[3],inactive
CC/C(=C(\c1ccccc1)c1ccc(OCCN(C)C)cc1)c1ccccc1,Potency,[1],inactive
same,Potency,[2],11.2 µM (active)
CC(=O)N(C)C1(c2ccccc2)CCN(CCC[C@]2(c3ccc(Cl)c(Cl)c3)CCCN(C(=O)c3ccccc3)C2)CC1,Potency,[1],inactive
CC(C)(C)C(=O)Oc1ccc2c(c1)nc(NC(=O)c1cccc([N+](=O)[O-])c1)n2CCCO,Potency,[1],inactive
NC[C@@H]1O[C@@H](O[C@H]2[C@@H](O)[C@H](O[C@@H]3[C@@H](O)[C@@H](N)C[C@H](N)[C@H]3O[C@H]3O[C@H](CN)[C@@H](O)[C@@H](O)[C@H]3N)O[C@H]2CO)[C@H](N)[C@@H](O)[C@@H]1O,Potency,[1],inactive
O=C1NC(=O)C(=Cc2cccc(C(F)(F)F)c2)S1,Potency,[1],inactive
C[C@@H](O)[C@H]1C(=O)N2C(C(=O)O)=C(S[C@@H]3CN[C@H](C(=O)N(C)C)C3)[C@H](C)[C@H]12,Potency,[1],inactive
same,Potency,[2],inactive
same,Potency,[3],inactive
